Measurements reported in PubChem BioAssay AID588354 (The Scripps Research Institute Molecular Screening Center, 2011).
Screen size: about 360,000 compounds; about 430 (0.12%) were called active. This excerpt belongs to a sample that is enriched for actives. Unmarked numbers belong to inactive results.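 How the source made its calls: active means inhibition above the campaign mean plus 3 SD, with each screening campaign given its own cutoff (cut at about 60% in these data); inactive means the rest.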

Target: Nuclear receptor coactivator 1 (Homo sapiens) (UniProt Q15788)
Sequence (Q15788 whole entry, looked up, the tested form may be a part): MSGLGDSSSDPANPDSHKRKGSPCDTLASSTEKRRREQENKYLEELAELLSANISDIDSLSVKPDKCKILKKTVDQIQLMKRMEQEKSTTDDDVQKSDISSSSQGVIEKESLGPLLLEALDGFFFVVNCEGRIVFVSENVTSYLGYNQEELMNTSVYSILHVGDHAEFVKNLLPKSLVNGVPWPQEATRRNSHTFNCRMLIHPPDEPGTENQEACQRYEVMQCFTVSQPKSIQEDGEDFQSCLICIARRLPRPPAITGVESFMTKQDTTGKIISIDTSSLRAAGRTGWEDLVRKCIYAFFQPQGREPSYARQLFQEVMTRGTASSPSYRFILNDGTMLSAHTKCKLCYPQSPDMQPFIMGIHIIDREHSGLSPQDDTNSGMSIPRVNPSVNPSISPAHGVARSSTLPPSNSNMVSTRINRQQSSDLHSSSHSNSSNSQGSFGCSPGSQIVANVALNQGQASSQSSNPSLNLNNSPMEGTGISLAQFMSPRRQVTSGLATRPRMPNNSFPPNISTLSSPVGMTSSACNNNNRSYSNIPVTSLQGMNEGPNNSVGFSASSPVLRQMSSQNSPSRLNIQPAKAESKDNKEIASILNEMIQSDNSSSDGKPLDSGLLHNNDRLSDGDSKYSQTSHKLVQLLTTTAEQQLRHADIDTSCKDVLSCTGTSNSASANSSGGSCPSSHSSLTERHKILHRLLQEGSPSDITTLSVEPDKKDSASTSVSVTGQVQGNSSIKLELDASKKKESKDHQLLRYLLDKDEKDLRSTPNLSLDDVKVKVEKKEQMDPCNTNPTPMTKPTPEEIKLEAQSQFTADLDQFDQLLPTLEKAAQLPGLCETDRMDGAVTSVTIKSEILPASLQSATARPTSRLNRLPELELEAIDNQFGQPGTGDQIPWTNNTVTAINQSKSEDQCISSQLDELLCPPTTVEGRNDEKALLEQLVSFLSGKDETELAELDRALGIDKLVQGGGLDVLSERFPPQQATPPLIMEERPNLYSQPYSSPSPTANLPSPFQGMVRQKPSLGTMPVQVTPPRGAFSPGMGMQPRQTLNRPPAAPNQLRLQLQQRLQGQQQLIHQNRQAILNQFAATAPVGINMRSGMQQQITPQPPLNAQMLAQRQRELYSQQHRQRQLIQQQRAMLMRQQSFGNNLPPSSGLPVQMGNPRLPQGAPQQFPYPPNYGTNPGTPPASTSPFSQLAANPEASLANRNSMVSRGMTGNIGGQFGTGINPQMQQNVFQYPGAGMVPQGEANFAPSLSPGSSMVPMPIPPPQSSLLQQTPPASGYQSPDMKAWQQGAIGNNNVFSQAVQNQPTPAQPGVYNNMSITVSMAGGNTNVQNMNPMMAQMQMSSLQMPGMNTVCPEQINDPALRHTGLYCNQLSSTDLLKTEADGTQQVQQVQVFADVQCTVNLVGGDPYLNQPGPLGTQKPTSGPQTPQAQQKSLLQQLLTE
Assay: NCOA1 GAL4-fusion reporter inhibition – cell-based, luminescence, primary screen (AID 588354);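 further: 0% = DMSO treated cells and 100% = gossypol at 36 µM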
Details: HEK293 GAL4-SRC1 luciferase reporter, at 3.6 µM, stronger effect = higher value

Structure (SMILES)	inhibition
O=C(O)C1C2CC2CN1C(=O)c1ccc(Cl)cc1Cl (stereo unspecified)	10.7%
COc1ccc([C@H]2[C@H](C(C)=O)N3N=Cc4ccccc4C3C23C(=O)OC(C)(C)OC3=O)cc1 (stereo partly specified)	-26.2%
COc1ccc2c(c1)N(C)/C(=C1/SC(=S)N(NC(C)=O)C1=O)S2	-35.2%
C=CCn1c(SCc2cc(C(=O)OC)c(C)o2)nnc1-c1ccncc1	-8.14%
O=C(CC(O)(C(F)(F)F)C(F)(F)F)Nc1ccc(Cl)c(Cl)c1	71.9% (active)
CN(CCOc1ccc(Br)cc1)CC(=O)Nc1cccc(S(=O)(=O)NC2=NCCC2)c1	-16.8%
O=C(NCc1ccccc1)C(c1ccco1)N(C(=O)c1csnn1)c1ccccc1F (stereo unspecified)	-7.13%
COc1ccc(NC(=O)CN(C)C(=O)CNC(=O)C2CCCCC2)cc1	6.97%
CCOc1ccc(S(=O)(=O)N2CCC(C(=O)NCC(=O)Nc3cccc(Cl)c3C)CC2)cc1	-15%
N#CC1(NC(=O)COc2ccc3oc4ccccc4c3c2)CCCCC1	2.18%
CCOC(=O)c1ccccc1N1C(=O)C2Sc3[nH]c(=O)sc3C(/C=C/c3ccccc3)C2C1=O (stereo unspecified)	-1.18%
N#CCCN(C(=O)Nc1ccc(Cl)c(Cl)c1)C1CCCCC1	4.76%
CCC(C)C(=O)Nc1cc([N+](=O)[O-])ccc1Cl (stereo unspecified)	-3.1%
CCn1c(C(C)C)n[nH]c1=S	-20.3%
Nc1cc2c(cc1Br)-c1ccc(F)cc1C2=O	-13.1%
CC(Oc1ccc(Cl)cc1Cl)C(=O)/C=C/N(C)C (stereo unspecified)	-17.4%
CCc1ccc(C(=O)N2CCN(S(=O)(=O)c3sc(C(=O)O)c(C)c3C(=O)O)CC2)cc1	-9.2%
CC(C)C[C@H](NC(=O)C1CCC(CNC(=O)[C@@H]2CCCN2C(=O)OC(C)(C)C)CC1)C(=O)O (stereo partly specified)	16%
CN(c1ccc2nc3ccccc3c(=O)n2n1)C1CCCCC1	71.9% (active)
CCOP1(=O)C=C(C(C)(C)C)OC1c1ccc(F)cc1 (stereo unspecified)	-6.16%
C[C@H]1CN([C@@H](C)CO)C(=O)c2cc(-c3cccc(F)c3)cnc2O[C@@H]1CN(C)S(C)(=O)=O	4.48%
CCCc1noc2c1/C(=N\O)CCC2	7.65%
S=C(Cc1ccc(Cl)cc1)N1CCOCC1	-5.3%

Structure (SMILES)	inhibition
CSc1ncccc1C(=O)Nc1cccc(S(=O)(=O)N2CCOCC2)c1	-16.1%
CCN(CC(=O)Nc1ccc2c(c1)OCCO2)Cc1cc(=O)oc2cc(C)c(C)cc12	1.42%
C[C@@H](NC(=O)c1nc[nH]c1C(=O)N1CCN(C(=O)OC(C)(C)C)CC1)c1ccccc1	-15.6%
CC1(C)CN(Cc2cccnc2)C(=O)[C@H]1CC(=O)Nc1ccc(Br)cc1	-2.09%
Cc1ccsc1C(=O)OCC(=O)c1cc(C)n(CC2CCCO2)c1C (stereo unspecified)	82.3% (active)
Cc1cc(NCc2cccnc2)no1	25.1%
CCOc1ccc(S(=O)(=O)N2CCN(C(=O)c3oc4ccccc4c3C)CC2)cc1	-3.94%
Brc1ccc2ncnc(NCc3cccnc3)c2c1	66.1% (active)
CN1CCN(C(=O)C(=O)c2cn(CC(=O)N3CCCC3)c3ccccc23)CC1	-22.3%
Cc1ccc(C)c(OCc2cc(C(=O)N3CCN(c4cnccn4)CC3)no2)c1	-12.1%
O=C(Nc1cccc2c1CCCC2)C1CCN(C(=O)NC2CCCCC2)CC1	3.24%
Cc1cccc(C(=O)N2CCCC(Nc3ccc(C(C)C)cc3)C2)n1 (stereo unspecified)	1.61%
C=CCN1C=C(C(=O)c2ccccc2)C(=O)CC1	-2.55%
CC(C)(C)c1ccc(Oc2ccc(N)cc2)cc1	74% (active)
CC(=O)NC1C(Oc2ccc(C=O)cc2)OC(COC(C)=O)C(OC(C)=O)C1OC(C)=O (stereo unspecified)	-13.2%
O=C(NNS(=O)(=O)Cc1ccccc1)c1ccc([N+](=O)[O-])cc1	-4.79%
O=C(O)C1CCCN1C1=NS(=O)(=O)c2ccccc21 (stereo unspecified)	12.2%
O=C(NC1CCCC1)C(c1ccc(N2CCOCC2)cc1)N(C(=O)c1ccco1)c1ccccc1F (stereo unspecified)	5.48%
Clc1ccc(Cn2ncc3c(NCc4cccnc4)ncnc32)cc1	-4.66%
Cc1cc(C)c2c(c1)c(C)cc1nnc(SCC(=O)NCc3ccco3)n12	-10.2%
CC(=O)c1cccc(NC(=O)N2CCCC2C(=O)NCCC(C)C)c1 (stereo unspecified)	-16%
CN(C)/C=C(/C(=O)c1ccccc1Cl)S(C)(=O)=O	-22.7%
O=C(COC(=O)C1CCN(S(=O)(=O)c2ccc3c(c2)OCCO3)CC1)Nc1ccccc1OC(F)F	6.03%

Structure (SMILES)	inhibition
Cn1cc(/C=C/C(=O)N2CCCC(C(=O)c3ccc(C(F)(F)F)cc3)C2)cn1 (stereo unspecified)	8.39%
Cc1cc(NC(=O)CSc2nccn2-c2ccc([N+](=O)[O-])cc2)no1	-17%
Clc1ccc2nc(CSc3ccccc3)cn2c1	-91.3%
CC1CCCN(CCOCCOc2ccccc2-c2ccccc2)C1 (stereo unspecified)	9.99%
OCCCNc1nccc(-c2cc(Nc3cccc(Cl)c3)ncn2)n1	73.6% (active)
CS(=O)(=O)Nc1ccccc1C(=O)OCC(=O)NC1CC1	-13.3%
c1cnc(NC2C3CC4CC(C3)CC2C4)nc1 (stereo unspecified)	-13.6%
COc1ccc(OC)c(Nc2nc3ccccc3n3cnnc23)c1	1.7%
O=C(c1cccc(-n2cccc2)c1)N1CCN(S(=O)(=O)c2ccc(F)cc2)CC1	-2.17%
CN(C)S(=O)(=O)c1ccc(Oc2ccc(S(=O)(=O)N(C)C)cc2)cc1	21.5%
CC1CN(c2nc(-c3ccccc3)nnc2-c2ccccc2)CC(C)O1 (stereo unspecified)	10.6%
Cc1[nH]c(C)c(S(=O)(=O)N2CCC(C)CC2)c1C(=O)N1CCCC1	0.69%
Nc1nc(SCC(=O)N2CCN(S(=O)(=O)c3ccc(Cl)cc3)CC2)n[nH]1	9.56%
COc1ccc(-c2nnc(SCC(=O)Nc3cccnc3Cl)n2C)cc1	16.4%
CCOC(=O)c1cc(C(=O)Nc2ccc(S(=O)(=O)Nc3ccc(OC)cc3)cc2)nn1C	7.15%
C[C@@H]1C[C@@H]2O[C@H]2/C=C\C=C\C(=O)Cc2c(Cl)c(O)cc(O)c2C(=O)O1	53.8%
COC(=O)c1ccc(N2CCOCC2)c(NC(=O)c2ccc(Br)o2)c1	3.93%
CCOC(=O)NC(=O)CSc1nnc(SCCC(=O)O)s1	-8.78%
CN(Cc1ccc(CNC[C@H]2O[C@@H](n3cnc4c(N)ncnc43)[C@H](O)[C@@H]2O)o1)S(C)(=O)=O	-4.89%
CCN(CC)C(=O)[C@H]1C[C@H](CC(=O)NCC23CC4CC(CC(C4)C2)C3)C(=O)N2CCc3c([nH]c4cc(CCC(=O)N(C)C)ccc34)[C@]12C	4.03%
CCC(C)c1ccccc1NC(=O)CN(C)CC(=O)Nc1ccccc1SC (stereo unspecified)	3.11%
O=C(CN1C(=O)c2ccccc2S1(=O)=O)N1CCc2ccccc21	73% (active)
CCN(CC)S(=O)(=O)c1ccc(N2CCN(C)CC2)c(NC(=O)Nc2ccccc2F)c1	-0.49%

Structure (SMILES)	inhibition
CCCNC(=O)C1(C)CCN(C(=O)c2ccccc2OC(F)(F)F)C1 (stereo unspecified)	-5.22%
CC(C)c1cccc(C(C)C)c1Nc1cn[nH]c1	-5.74%
Cc1cc(C)cc(NC(=O)CSCc2cnn(-c3ccccc3)c2-n2cccc2)c1	0.69%
N#CC1(NC(=O)COC(=O)CSc2ccc(F)cc2)CCCCC1	20.2%
Cc1nnc(C)c2c(C)n(N)c(C)c12	3.29%
CC(C)(C)SCCSC1=CC(=O)CC(c2ccccc2)C1 (stereo unspecified)	-111%
CC(C)(C)C(=O)NCCCNc1ccc([N+](=O)[O-])cc1	-24.3%
O=C(CCCN=C1NS(=O)(=O)c2ccccc21)OCC(=O)c1ccc(F)c(F)c1	-0.01%
CCn1nc(C(=O)Nc2ccc(N3CCOCC3)cc2)c2ccccc2c1=O	-1.53%
C=CCn1c(C)cc(C2=NNC(=NCC)SC2)c1C	87.5% (active)
CCN(C(=O)COC(=O)CCOc1cccc(C)c1)c1c(N)n(Cc2ccccc2)c(=O)[nH]c1=O	4.13%
C[C@@H](C(=O)N1CCNCC1)n1cc(CCC(=O)O)nn1	3.05%
CCOc1ccc(-n2cnnn2)cc1S(=O)(=O)N1CCC(C)CC1C (stereo unspecified)	4.05%
CC1CC(NC(=S)N(C)C)CC(C)(C)C1 (stereo unspecified)	0.06%
O=C(CCNC(=O)c1ccc([N+](=O)[O-])cc1)Nc1ccccc1N1CCOCC1	-16.9%
O=C(NCCN1CCOCC1)c1cc(Sc2cccc(Cl)c2)nc2ccccc12	-5.48%
CCN(CC)CCCNC(=O)c1c(O)c2cc(F)cc3c2n(c1=O)C(C)CC3 (stereo unspecified)	-12.1%
COCCOC1CCN(C(=O)c2ccc(OC)c(OC3CCN(C(C)C)CC3)c2)CC1	-0.27%
Cc1cc(C)nc(-n2ncc3c2CC(c2ccc(C(C)C)cc2)CC3=O)n1 (stereo unspecified)	-16.7%
O=C(CCc1ccc(S(=O)(=O)N2CCOCC2)cc1)Nc1ccc2ccccc2c1	-5.83%
CC1CCCCC12NC(=O)N(CC(=O)N1CCN(c3ccccc3)CC1)C2=O (stereo unspecified)	1.99%
Cc1cccc(C)c1Cn1c(C)c(C(=O)NCc2cccc(Cl)c2)sc1=O	-0.2%
